From PubChem BioAssay come the findings set out here.

Assay [1] in a line: Her2 expression decrease, cell viability multiplex – SKBR3 breast tumor cells, AlphaScreen, ATP viability, primary screen (AID 461;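 active = Her2 level under about 52% in both replicate screens, with viability over 70% of control, limit read from the data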;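 for Her2 level: lower value means less Her2 protein in the cells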;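 for viability: percent of carrier control wells set as 100% viability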). The note with it: SKBR3 Her2 protein level, 18-24 h, measured here: SKBR3 viability, ATP luminescence, at 10 µM. On the technique in general: In Alpha technology, singlet oxygen from a donor bead excites a nearby acceptor bead.
In assay [2] the target is Receptor tyrosine-protein kinase erbB-2 (Homo sapiens) (UniProt P04626). Described as above. The note with it: 18-24 h, at 10 µM, stronger effect = lower value.
Assay [3] is described as follows: reduced viability of SK-BR-3 breast cancer cells – cell-based, 24 h, human, pilot screen (AID 572;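 active = viability at or below 10% of carrier control in both of two separate runs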;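 note: compound exposure lasted between 18 and 24 h rather than exactly 24 h; 100% = carrier-treated control wells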). The following applies: SK-BR-3 viability, CellTiter-Glo luminescence, at 10 µM, stronger effect = lower value. For orientation: Cellular ATP, detected with luciferase, serves as a proxy for viable cell number.
Assay [4] can be described thus: HUVEC growth inhibition – cell-based, human, primary screen (AID 575;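 active = viability at or below 30% in both replicate assays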;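 note: 100% = median of untreated cell wells with 0.1% DMSO on each plate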). The following applies: HUVEC proliferation, CellTiter-Glo luminescence, 72 h; at 10 µM; stronger effect = lower value.
The nature of assay [5]: H69AR cell proliferation blockers – human, duplicate replicates, primary screen (AID 580;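 active = viability at or under a set limit in both replicates, limit being median viability minus 3 SD, cut at about 48% in these data, passing the limit was not always enough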;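 note: 100% = mean luminescence of untreated wells and 0% = no signal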). The following applies: H69AR lung tumor cells viability, ATP luminescence, 72 h; at 10 µM; stronger effect = lower value.
A short description of assay [6]: MRP1 drug-resistance reversers in H69AR cells – cell-based, doxorubicin co-treatment, pilot screen (AID 601;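 active = viability loss from added drug above about 55%, and viability with drug at most 40%, in both replicates, limit read from the data, passing the limit was not always enough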). The following applies: CellTiter-Glo, 72 h, at 10 µM; for differential viability (reversal): stronger effect = higher value.
A short description of assay [7]: yeast transport mutant growth inhibition pilot in 384-well plates, post-Golgi transport modulator project (AID 636; in the data active = inhibition above about 31%). The note with it: absorbance 615 nm, about 18 h, stronger effect = higher value.
Assay [8] is described as follows: growth suppression of yeast trafficking mutant, preliminary HTS, modulators of trafficking downstream of Golgi apparatus project, 1536-format plate, OD 615 nm (AID 637). The following applies: yeast transport mutant growth, absorbance 615 nm, 18 h; stronger effect = higher value.
Assay [9] is described as follows: S. cerevisiae growth inhibition in permissive medium (OD615), pilot counter-assay for S. cerevisiae lifespan shortening project, permissive growth control (AID 705;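 active = growth inhibition above 25% in both replicates, a cutoff set 3 SD above the mean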). The following applies: OD615, 24 h, at 10 µM, stronger effect = higher value.
Assay [10] in a line: S. cerevisiae growth inhibition in restrictive medium, OD615, pilot screen, restrictive growth control, yeast lifespan reduction project (AID 706;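 active = growth inhibition above a set limit, 3 SD over mean compound inhibition, in both replicates, cut at about 43% in these data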;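 note: modified DeaD lifespan yeast strain shifted to restrictive glucose medium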). The following applies: OD615, 48 h, at 10 µM, stronger effect = higher value.
Assay [11] is described as follows: doxorubicin toxicity protection in MRP-1 cells – H69AR cells, CellTiter-Glo, duplicate, MRP-1 activator project, pilot screen (AID 807;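 active = viability increase at or above a cutoff of the median across tested compounds plus 3 SD, cut at about 8.5% in these data, passing the limit was not always enough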;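 note: compound pretreatment 18-22 h then 72 h combined with doxorubicin; 0% = doxorubicin alone and 100% = vehicle without doxorubicin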). The note with it: H69AR viability with doxorubicin, CellTiter-Glo luminescence; at 10 µM; stronger effect = higher value.
Assay [12] can be described thus: viability of HCT116 without oncogenic beta-catenin – human colon tumor cells, pilot screen (AID 823;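 active = cell viability at or below a set limit in both duplicate runs, the limit being the all-compound median minus 4 SD, cut at about 23% in these data, passing the limit was not always enough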;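 note: 0% = wells killed by 20 µM Hyamine and 100% = untreated DMSO cell wells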). The following applies: HCT116 beta-catenin knockout viability, CellTiter-Glo, 60 h; at 10 µM; stronger effect = lower value.
A short description of assay [13]: viability of PTEN-null HCT116 cells – cell-based, HCT116 clonal line, CellTiter-Glo, pilot screen (AID 824;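 active = viability at or below 27.92% in each of two runs, the all-compound median minus 4 SD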;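 note: 0% = 20 µM Hyamine control and 100% = vehicle cell control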). The note with it: HCT116 PTEN-deleted viability, 60 h, at 10 µM, stronger effect = lower value.
A short description of assay [14]: RAM pathway blockade in budding yeast – dse1pr::URA3 reporter, 5-FOA selection, pilot screen (AID 869;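 active = inhibition over a set limit, the all-compound mean plus 3 SD, in both replicate runs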;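 note: 0% = DMSO wells with no growth and 100% = 10 µM 1-NA-PP1 with full growth; RAM network block rescues cells from 5-FOA so hits raise OD615 growth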). The note with it: S. cerevisiae dse1pr::URA3 5-FOA growth, OD615, 2 d; at 10 µM; stronger effect = higher value; strain carries analog-sensitive mutant Cbk1 kinase.
Assay [15] is described as follows: RAM signaling pathway blockade in yeast – S. cerevisiae, Pdr1DBD-CYC8 efflux-inhibited sensitized strain, primary screen (AID 1298;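 active = RAM network inhibition above 8.4% in each of two replicates, 3 SD over the compound average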;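 note: 0% = DMSO untreated cells without growth and 100% = 10 µM 1-NA-PP1 full growth; higher means more yeast growth rescued from 5-FOA killing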). The note with it: S. cerevisiae cbk1-as DSE1-URA3 strain, 5-FOA growth OD615, 2 d; at 50 µM; stronger effect = higher value.
The mark [16] stands for this setting: H69AR cells + 2 uM doxorubicin, measured here: viability with 2 uM doxorubicin, stronger effect = lower value.
The mark [17] stands for this setting: H69AR cells, compound alone cytotoxicity.

Records with an inconclusive call do not appear. The source made the active and inactive calls. Cut-off read from the data, not from the text of the source, unless noted: active = inhibition above about 30%; inactive = the rest.

By viability is commonly meant a read-out of living cells in per cent, often relative to untreated cells. A word on the inhibition: it is the change of the read-out against control, counted positive when it falls.

Chain of Receptor tyrosine-protein kinase erbB-2 (Homo sapiens) (P04626 whole entry, looked up): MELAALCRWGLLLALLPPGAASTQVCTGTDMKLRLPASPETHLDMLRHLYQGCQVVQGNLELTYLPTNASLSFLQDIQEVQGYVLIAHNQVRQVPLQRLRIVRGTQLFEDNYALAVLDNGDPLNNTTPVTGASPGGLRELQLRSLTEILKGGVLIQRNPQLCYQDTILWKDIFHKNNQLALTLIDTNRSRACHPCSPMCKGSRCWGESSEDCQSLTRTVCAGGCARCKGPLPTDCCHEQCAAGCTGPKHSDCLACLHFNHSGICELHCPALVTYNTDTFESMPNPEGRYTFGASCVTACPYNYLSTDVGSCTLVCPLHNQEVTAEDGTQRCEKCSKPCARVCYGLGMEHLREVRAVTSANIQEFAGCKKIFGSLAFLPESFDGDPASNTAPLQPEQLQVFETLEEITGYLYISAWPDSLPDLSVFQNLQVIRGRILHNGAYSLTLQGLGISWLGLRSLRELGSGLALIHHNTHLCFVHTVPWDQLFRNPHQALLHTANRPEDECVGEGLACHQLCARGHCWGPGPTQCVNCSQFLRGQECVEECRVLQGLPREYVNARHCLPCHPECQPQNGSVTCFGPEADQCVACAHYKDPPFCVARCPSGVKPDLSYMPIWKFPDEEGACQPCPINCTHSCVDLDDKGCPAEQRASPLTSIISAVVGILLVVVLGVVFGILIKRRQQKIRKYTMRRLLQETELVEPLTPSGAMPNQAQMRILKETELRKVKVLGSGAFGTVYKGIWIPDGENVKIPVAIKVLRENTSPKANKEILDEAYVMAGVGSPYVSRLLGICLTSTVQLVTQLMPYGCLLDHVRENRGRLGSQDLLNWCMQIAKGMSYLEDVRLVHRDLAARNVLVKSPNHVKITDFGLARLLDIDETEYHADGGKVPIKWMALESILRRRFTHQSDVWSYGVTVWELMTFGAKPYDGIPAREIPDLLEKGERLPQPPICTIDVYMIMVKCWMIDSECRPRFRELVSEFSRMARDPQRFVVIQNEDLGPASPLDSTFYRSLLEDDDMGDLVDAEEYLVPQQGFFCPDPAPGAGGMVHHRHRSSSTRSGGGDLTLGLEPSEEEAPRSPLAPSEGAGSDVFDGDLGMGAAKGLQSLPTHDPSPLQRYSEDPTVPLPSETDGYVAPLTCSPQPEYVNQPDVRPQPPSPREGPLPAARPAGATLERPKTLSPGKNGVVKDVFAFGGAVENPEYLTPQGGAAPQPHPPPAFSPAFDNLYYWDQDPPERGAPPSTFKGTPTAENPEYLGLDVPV

Regarding `O=c1c2ccccc2nc2n1CCN2`, the viability in assay [1] is 84%; in [3], 84% (inactive); in [4], 91.9% (inactive); in [5], 109% (inactive); in [6] (setting [16]), 83.3%; in assay [6] (setting [17]) it was 109%. Also, the viability in [12] is 101% (inactive); in [13], 104% (inactive). Moreover, in assay [2], the Her2 level was 95.5% (inactive). The differential viability (reversal) in [6] (H69AR cells + 2 uM doxorubicin) is 26.2% (inactive). The inhibition was -0.93% (inactive) in assay [7], 5.16% (inactive) in assay [8] and 1.84% (inactive) in assay [14]. Moreover, the growth inhibition in assay [9] was -3.22% (inactive); in assay [10] it was -1.61% (inactive). In addition, the viability increase in [11] was 0.22% (inactive). The RAM network inhibition in assay [15] is -0.47% (inactive).

Turning to `CC1(C)CC(=O)C(C=NCC2CCNCC2)=C(O)C1`, the viability in assay [1] is 104%; in [3] it was 104% (inactive); in assay [4], 106% (inactive); in assay [5], 93.8% (inactive); in assay [6] (setting [16]) it was 98.5%; in [6] (setting [17]), 93.8%. For the same molecule, the viability in assay [12] is 92.2% (inactive); in assay [13], 92.3% (inactive). In addition, the Her2 level in assay [2] is 117% (inactive). Moreover, the differential viability (reversal) in [6] (H69AR cells + 2 uM doxorubicin) is -4.75% (inactive). In addition, the figures for the inhibition in assay [7], in assay [8] and in [14] were 1.04% (inactive), 1.67% (inactive) and 2.66% (inactive), respectively. The growth inhibition in assay [9] was -20.1% (inactive); in [10], -16.9% (inactive). For the same molecule, the viability increase in assay [11] is -1.11% (inactive). Further, the RAM network inhibition in [15] was 6.82% (inactive).

`CC(CC(=O)NC1CCSC1=O)c1ccccc1` (stereo not given): the viability in [1] was 97%; in assay [3], 97% (inactive); in assay [4], 89.2% (inactive); in assay [5], 113% (inactive); in assay [6] (setting [16]), 111%; in [6] (setting [17]) it was 113%. Moreover, the viability in assay [12] was 96.5% (inactive); in [13], 95.9% (inactive). Besides, the Her2 level in assay [2] is 87.5% (inactive). The differential viability (reversal) in assay [6] (H69AR cells + 2 uM doxorubicin) was 1.77% (inactive). For the same molecule, the inhibition was -4.32% (inactive) in assay [7], 0% (inactive) in assay [8] and 0.235% (inactive) in [14]. For the same molecule, the figures for the growth inhibition in assay [9] and in assay [10] were 3.53% (inactive) and 6.91% (inactive), respectively. Moreover, in [11], the viability increase is 2.46% (inactive). The RAM network inhibition in [15] is 1.17% (inactive).

As to `CCC(C)C(NC(=O)C1CCC(C)CC1)C(=O)NCc1cccnc1` (stereo not given), the viability in assay [1] was 99%; in assay [3] it was 99% (inactive); in assay [4] it was 82.4% (inactive); in assay [5], 102% (inactive); in [6] (setting [16]), 96.3%; in assay [6] (setting [17]), 102%. The figures for the viability in assay [12] and in assay [13] were 86.4% (inactive) and 87.7% (inactive), respectively. For the same molecule, the Her2 level in [2] was 87.5% (inactive). Moreover, the differential viability (reversal) in [6] (H69AR cells + 2 uM doxorubicin) is 5.36% (inactive). Further, the inhibition in [7] was -6.89% (inactive); in assay [8] it was 3.17% (inactive); in assay [14], 0.265% (inactive). Moreover, the figures for the growth inhibition in assay [9] and in assay [10] were -12.5% (inactive) and -2.67% (inactive), respectively. Besides, in assay [11], the viability increase was -0.91% (inactive). In [15], the RAM network inhibition was 4.7% (inactive).

As to `COc1cccc(-n2c(SCC(=O)N3CCCC3)nc3c([nH]c4ccccc43)c2=O)c1`, the viability in assay [1] is 83%; in assay [3], 83% (inactive); in assay [4], 74.5% (inactive); in assay [5], 76.1% (inactive); in [6] (setting [16]), 77.9%; in assay [6] (setting [17]) it was 76.1%. Moreover, the viability was 90.3% (inactive) in assay [12] and 85.7% (inactive) in assay [13]. Moreover, the Her2 level in assay [2] is 80.5% (inactive). In addition, the differential viability (reversal) in assay [6] (H69AR cells + 2 uM doxorubicin) is -1.79% (inactive). Besides, the inhibition in assay [7] was -5.2% (inactive); in [8], -1.83% (inactive); in assay [14] it was 1.42% (inactive). Moreover, the growth inhibition is -8.48% (inactive) in assay [9] and -21.2% (inactive) in assay [10]. Further, the viability increase in assay [11] is -6.23% (inactive). Besides, the RAM network inhibition in assay [15] was 7.87% (inactive).
